# Reference: PubChem BioAssay AID1628 (Sanford-Burnham Center for Chemical Genomics, 2009)
# Among all 190,000 compounds or so, about 930 (0.49%) were called active.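 How the source made its calls: active means z-score of insulin promoter reporter brightness in nuclei below -3 at 5 µM, with at least 500 cells counted; inconclusive means wells with under 500 cells, flagged as toxic or sparse; inactive means the rest.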 The list shows a part of the results. Entries with a potency or affinity are not part of this list.
# Assay: insulin promoter down-regulators in MIN6 cells, imaging, high-content screening, mouse beta cells (AID 1628)
# Conditions: MIN6 insulin promoter GFP reporter, at 5 µM, stronger effect = lower value
row,Compound,z-score
1,C[C@@H](C(=O)Nc1ccc2ccccc2c1)[C@H]1C[C@]1(C)[C@H](NC(=O)c1cnccn1)c1ccccc1,-4.74 (active)
2,COC(=O)c1ccnc(SCC(=O)c2ccccc2)c1,-3.59 (active)
3,O=C(/C=C/c1cn(CC(O)CN2CCCCC2)c2ccccc12)c1cccs1 (configuration not stated),4.58 (inactive)
4,CCc1ccccc1NC(=S)N(CCN(C)C)C(C)c1ccccn1 (configuration not stated),-5.14 (active)
5,COCCn1c(CN2CCN(c3ccc(OC)cc3)CC2)nc2c1c(=O)n(C)c(=O)n2C,-7.6 (active)
6,Cc1ccc(NC(=O)/C=C/c2ccc([N+](=O)[O-])s2)cc1,16.6 (inactive)
7,CN1CC=C2C(C#N)=C(N)C(C#N)(C#N)[C@H](c3ccoc3)[C@H]2C1,12.4 (inactive)
8,CC(=O)Oc1cc2cccc(OC(C)=O)c(=O)c2c(OC(C)=O)c1OC(C)=O,-0.38 (inactive)
9,CN(C)c1nc(N)nc(/C(C#N)=C/C2CC3C=CC2C3)n1 (configuration not stated),3.05 (inactive)
10,CC(C)(C)NC(=S)N/N=C\c1ccc(-c2ccc([N+](=O)[O-])cc2)o1,14.4 (inactive)
11,CCc1nc(C)cn1S(=O)(=O)c1cc(OC)c(C)cc1C,-4.29 (active)
12,CCCNC(=O)c1cc(OC)c(OC)cc1[N+](=O)[O-],-4.31 (active)
13,O=C(COC(=O)c1cccs1)NC1CCCCC1,-5.3 (active)
14,O=c1oc2c3c4c(cc2c(C(F)(F)F)c1CCN1CCOCC1)CCCN4CCC3,7.75 (inactive)
15,O=C(CCC(=O)c1ccc(F)cc1)Nc1cccc(C(F)(F)F)c1,-5.11 (active)
16,COc1cc([N+](=O)[O-])ccc1-c1ccc(/C=N/NC(N)=O)o1,3.33 (inactive)
17,COC(=O)c1sccc1NC(=O)c1cc(OC)c(OC)c(OC)c1,3.71 (inactive)
18,NCCCC[C@@H]1NC(=O)[C@H](CCC(=O)O)NC(=O)c2cc([N+](=O)[O-])cc(I)c2NCC[C@@H](C(N)=O)NC1=O,-4.01 (active)
19,O=C(Nc1ccc(N2CCN(C(=O)c3ccco3)CC2)c(Cl)c1)c1cc2ccccc2o1,-5.03 (active)
20,Cc1nccn1CCc1n[nH]c(=S)n1Cc1ccccc1,-4.01 (active)
21,COc1ccc(N(C(=O)Cc2cccs2)C2C=CS(=O)(=O)C2)cc1 (configuration not stated),3.14 (inactive)
22,CCOCCCNC(=O)c1ccc(N2CCCC2)c(NS(=O)(=O)c2ccc(C)cc2)c1,3.4 (inactive)
23,Cc1ccc(C(=O)NN2C(=O)/C(=C/c3cn(C)c4ccccc34)SC2=S)cc1,4.98 (inactive)
24,CCCN1C=CC(=CC=C(C#N)C#N)C=C1,4.99 (inactive)
25,COc1ccccc1NC(=O)Cn1cc(C(=O)c2ccco2)c2ccccc21,-4.69 (active)
26,COc1ccc(OCC(=O)Nc2ccc(S(=O)(=O)Nc3cc(C)nc(C)n3)cc2)cc1,3.12 (inactive)
27,N#C/C(=C/c1ccc(-c2ccc(S(N)(=O)=O)cc2)o1)c1nc2ccccc2s1,16.5 (inactive)
